# ± gives the standard deviation of the averaged measurements.
# Test system: SUM149
# Test: percent difference in area under dose-response curve of relative cell number, RPMI vs HPLM; higher = drug relatively more effective in HPLM than RPMI (negative = less effective in HPLM)
# Conditions: treatment time: 72 h; dose range: 10-point, 1 nM to 20 µM; media compared: RPMI vs HPLM
# Procedure: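 SUM149 triple-negative breast cancer cells, 500 cells/well in 384-well plates, were grown in RPMI or human plasma-like medium (HPLM) with 5% dialyzed FBS. They were pin-transferred with an anticancer plus metabolic-inhibitor library in 10-point dose series (20 µM to 1 nM). After 72 h, cells were fixed, stained with bisbenzimide and counted by Acumen plate cytometry. The AUC of relative survival vs dose was computed per medium, and the percent difference in AUC between RPMI and HPLM is reported.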
row,SMILES,percent difference in area under dose-response curve
1,C[S+]([O-])CCCCN=C=S (centres undefined) [Sulforaphane],-4.37%
2,CC(C)[C@]12O[C@H]1[C@@H]1O[C@]13[C@]1(O[C@H]1C[C@H]1C4=C(CC[C@@]13C)C(=O)OC4)[C@@H]2O [Triptolide],-67%
3,NC(=O)c1ccc(N)nc1 [6_Aminonicotinamide],-3.77%
4,Cc1sc2c(c1C)C(c1ccc(Cl)cc1)=N[C@@H](CC(N)=O)c1nnc(C)n1-2,-25.8%
5,Oc1cc(Cl)ccc1Oc1ccc(Cl)cc1Cl [Triclosan],2.04%
6,CCCCCC[C@H]1C(=O)O[C@H](C)[C@H](NC(=O)c2cccc(NC=O)c2O)C(=O)O[C@@H](C)[C@@H]1OC(=O)CC(C)C [Antimycin_A],-6.05%
7,CC(=O)N[C@H]1[C@@H](O[C@@H]2O[C@H](CC(O)[C@H]3O[C@@H](n4ccc(=O)[nH]c4=O)[C@H](O)[C@@H]3O)[C@H](O)[C@H](O)[C@H]2NC(=O)/C=C/CC(C)C)O[C@H](CO)[C@@H](N)[C@@H]1O (some centres undefined) [Tunicamycin],-6.39%
8,O=C(O)CCCc1ccc(N(CCCl)CCCl)cc1 [Chloroambucil],-5.32%
9,CC(=O)c1c(O)c(C)c(O)c(Cc2c(O)c3c(c(C(=O)/C=C/c4ccccc4)c2O)OC(C)(C)C=C3)c1O [Rottlerin],-6.49%
10,N#Cc1cn([C@@H]2O[C@H](CO)[C@@H](O)[C@H]2O)c2ncnc(N)c12 [Toyocamycin],-27.1%
11,[N-]=[N+]=CC(=O)OC[C@H](N)C(=O)O [Azaserine],-16.2%
12,C/C(=C\c1csc(C)n1)[C@@H]1C[C@@H]2O[C@]2(C)CCC[C@H](C)[C@H](O)[C@@H](C)C(=O)C(C)(C)[C@@H](O)CC(=O)O1 [Epothilone_B],-49.1%
13,C/C=C(/C)C(=O)O[C@H]1C(C)=C2[C@H]([C@@H]1OC(=O)CCCCCCC)[C@@](C)(OC(C)=O)C[C@H](OC(=O)CCC)[C@@]1(O)[C@H]2OC(=O)[C@@]1(C)O [Thapsigargin],-31.9%
14,Cn1c(CCCC(=O)O)nc2cc(N(CCCl)CCCl)ccc21 [Bendamustine_HCL],-4.52%
15,Cc1cc2c(C(C)C)c(O)c(O)c(C=O)c2c(O)c1-c1c(C)cc2c(C(C)C)c(O)c(O)c(C=O)c2c1O [Gossypol],-5.85 ± 4.1%
16,c1ccc2c(c1)[I+]c1ccccc1-2 [Diphenyleneiodonium_chloride],-42%
17,O=C1CSC(c2ccccc2Cl)c2cc(Cl)ccc2N1 (centres undefined),4.73%
18,S=C=NCCc1ccccc1,-5.8%
19,CC1=CC(=O)c2c(O)cccc2C1=O [Plumbagin],-4.04%
20,CC[C@@H]1/C=C/C=C/C[C@H](C)[C@H](O)[C@](C)(O)C(=O)[C@H](C)[C@@H](O)[C@H](C)C(=O)[C@H](C)[C@@H](O)[C@H](C)/C=C/C(=O)O[C@H]2[C@@H](C)[C@@H](CC1)O[C@@]1(CC[C@@H](C)[C@@H](C[C@H](C)O)O1)[C@@H]2C [Oligomycin_A],-41%
21,CCOc1ccccc1-n1c(C(C)N2CCN(C(=O)COc3ccc(Cl)cc3)CC2)nc2ccccc2c1=O (centres undefined) [Erastin],-2.91%
22,O=S(=O)(CC1CS1)c1ccc(Oc2ccccc2)cc1 (centres undefined),4.58%
23,C=C(C)[C@H]1Cc2c(ccc3c2O[C@@H]2COc4cc(OC)c(OC)cc4[C@@H]2C3=O)O1 [Rotenone],-23%
24,C/C(=C\c1csc(C)n1)[C@@H]1C[C@@H]2O[C@@H]2CCC[C@H](C)[C@H](O)[C@@H](C)C(=O)C(C)(C)[C@@H](O)CC(=O)O1 [Epothilone_A],-32.6%
